Screening data deposited in PubChem by The Scripps Research Institute Molecular Screening Center.
pPAFAH inh: pPAFAH (human) enzyme inhibition. AID 463082. recombinant pPAFAH, FP-rhodamine probe fluorescence polarization. 330,000 tested, 1.5% active. inhibition, % at 3.39 µM. Q13093;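 active = inhibition above the mean inhibition across the screen plus 3 SD, cut at about 25% in these data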;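 note: inhibitors block binding of the rhodamine activity-based probe so polarization drops; 0% = enzyme with DMSO and 100% = wells lacking pPAFAH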
CTSL1 counter: blocks F. hepatica cathepsin L1 in PFM18AAP counter-screen. recombinant F. hepatica cathepsin L1, Z-Leu-Arg-MCA fluorescence. 300,000 tested, 0.49% active. inhibition, % at 5.96 µM;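 active = inhibition above the mean of all tested compounds plus 3 SD, set per screening campaign, cut at about 17% in these data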;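 note: 0% = plate median of test compound wells and 100% = 1 µM Z-Phe-Ala-diazomethylketone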
PAFAH1B3 inh: blocks human PAF acetylhydrolase 1B catalytic subunit 3. recombinant PAFAH1B3, FP-rhodamine probe, fluorescence polarization. inhibition, % at 3.39 µM. 340,000 tested, 0.28% active. AID 492972;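 active = inhibition above the screen-wide average of all tested compounds plus 3 SD, cut at about 25% in these data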;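 note: 0% = enzyme with DMSO only and 100% = wells lacking PAFAH1B3 protein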
PP5 inh: inhibitors of human protein phosphatase 5 (PP5) | purified PP5c, OMFP substrate fluorescence | inhibition, % at 6.7 µM | 320,000 tested, 0.18% active;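 active = inhibition above the campaign's mean inhibition across all tested compounds plus 3 SD, cut at about 9.5% in these data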;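 note: 0% = DMSO only and 100% = 100 µM cantharidin control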
Target sequence (P53041 whole entry, looked up): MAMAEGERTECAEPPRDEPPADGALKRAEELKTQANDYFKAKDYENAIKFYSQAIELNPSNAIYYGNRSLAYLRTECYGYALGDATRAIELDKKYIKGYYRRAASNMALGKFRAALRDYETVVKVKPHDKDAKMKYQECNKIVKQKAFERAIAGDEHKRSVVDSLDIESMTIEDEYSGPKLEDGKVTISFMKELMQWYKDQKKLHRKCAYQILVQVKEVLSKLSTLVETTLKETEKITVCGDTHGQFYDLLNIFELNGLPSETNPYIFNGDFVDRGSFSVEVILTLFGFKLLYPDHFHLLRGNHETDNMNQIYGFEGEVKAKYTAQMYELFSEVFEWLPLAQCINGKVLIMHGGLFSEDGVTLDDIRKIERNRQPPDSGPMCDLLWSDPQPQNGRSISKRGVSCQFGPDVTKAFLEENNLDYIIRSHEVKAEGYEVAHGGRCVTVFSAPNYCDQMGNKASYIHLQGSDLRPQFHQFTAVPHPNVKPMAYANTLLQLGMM
PAFAH2 inh: inhibitors of human PAFAH2. inhibition, % at 3.39 µM. 340,000 tested, 0.99% active. AID 492956. Q99487. recombinant PAFAH2, FP-rhodamine activity probe, fluorescence polarization;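 active = inhibition above the mean over all tested compounds plus 3 SD, cut at about 30% in these data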;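 note: inhibitors block probe labeling of enzyme so polarization drops; 0% = enzyme with DMSO and 100% = wells lacking PAFAH2 protein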
PAFAH1B2 inh: blocks human PAF acetylhydrolase 1b catalytic subunit 2 | P68402 | recombinant PAFAH1B2, FP-rhodamine activity probe, fluorescence polarization | inhibition, % at 3.39 µM | 340,000 tested, 1.2% active | AID 492953;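 active = inhibition above the mean of all tested compounds plus 3 SD, cut at about 24% in these data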;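 note: 0% = enzyme with DMSO and 100% = wells lacking PAFAH1B2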
PAFAH2 confirm: confirmation of human PAFAH2 inhibitors; inhibition, % at 3.39 µM; shares compounds with PAFAH2 inh; 2,300 tested, 65% active; recombinant PAFAH2, FP-rhodamine activity probe, fluorescence polarization;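 active = mean inhibition over three repeats above a set limit taken from the earlier primary screen, cut at about 30% in these data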;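 note: inhibitor blocks binding of rhodamine activity probe so polarization falls; 0% = enzyme with DMSO and 100% = wells lacking PAFAH2 protein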
* marks the source's active call; other numbers are inactive results; . = no result given. Hits are enriched below; roughly 3% of the tested compounds scored in any of these assays.

SMILES	pPAFAH inh	CTSL1 counter	PAFAH1B3 inh	PP5 inh	PAFAH2 inh	PAFAH1B2 inh	PAFAH2 confirm
CCCN(C(=O)c1cc(S(=O)(=O)N(C)c2ccc(OCC)cc2)ccc1C)C1CCS(=O)(=O)C1 (configuration not stated)	4	.	6	1	-6	4	.
CNc1ccc(Br)cc(C(=O)/C=C/c2cccc(Cl)c2Cl)c1=O	.	.	15	.	44*	10	15
COC(=O)c1ccc(/C=C/C(=O)OCC(=O)Nc2ncc(Cl)cc2Cl)cc1	-3	.	4	3	29	6	.
O=C(NNC(=O)C1CC1)c1ccc(F)cc1F	-7	.	2	.	0	1	.
COc1ccc(N2C(=S)NC3N2C(=S)NC3(C)c2ccccc2)cc1 (configuration not stated)	-3	3	10	1	2	1	.
COc1ccc(C(=O)OCC(=O)NC23CC4CC(CC(C4)C2)C3)c(OC)c1OC	23	.	10	-1	86*	11	86*
CC(C)Oc1ccc(C(=O)OCC(=O)c2ccc[nH]2)cc1	8	.	5	.	54*	2	36*
COc1cccc(C(=O)OCC(=O)c2ccc(Br)s2)c1OC	19	.	4	3	62*	-2	52*
Cc1ccc(C(=O)OCC(=O)Nc2ccc(Cl)cn2)s1	8	.	9	3	71*	4	63*
Cc1ccccc1NC(=S)N/N=C/c1ccc(O)cc1O	5	1	6	4	33*	11	15
C=CCOc1ccc(/C=C/C(=O)OCC(=O)NCc2ccco2)cc1	6	4	8	-2	46*	0	36*
CCCCN(C(=O)c1ccc(NC2CC2)c([N+](=O)[O-])c1)c1c(N)n(CC(C)C)c(=O)[nH]c1=O	0	.	1	2	0	3	.
O=C(CN1CCCCC1)NNC(=O)c1cccc(Br)c1	5	-2	14	1	4	7	.
CCOc1ccc(C(=O)Nc2ccc3[nH]ncc3c2)cc1	-4	0	3	3	0	1	.
CC(C)(C)C(=O)Nc1c2c(nn1-c1ccccc1)CSC2	3	-2	3	2	1	4	.
CCOc1cc(C2C3=C(CCCC3=O)N(CCC(=O)O)C3=C2C(=O)CCC3)ccc1OS(=O)(=O)c1ccc(C)cc1	6	2	7	1	-5	9	.
CCn1c2ccccc2c2cc(NC(=O)C(C)C)ccc21	9	-3	-1	0	13	1	.
CCn1ccc(C(=O)Nc2ccc3c(c2)CCC3)n1	5	6	1	0	0	5	.
C=CCNC(=O)/C(C#N)=C/c1cc(Br)ccc1OC	1	0	-2	1	33*	-5	16
Cc1ccc(CN2CCSc3ccc(C(=O)NC4CCCC4)cc32)cc1	-1	-1	7	3	-5	1	.
CC1CCCN(C(=O)COC(=O)C2CCN(S(=O)(=O)c3ccc4c(c3)OCCO4)CC2)C1 (configuration not stated)	7	-5	7	2	1	7	.
Cc1ccc(NC(=O)COC(=O)c2ccc(Cl)nc2)cc1S(=O)(=O)N1CCCCC1	5	.	-1	2	36*	-1	38*
Cn1ccc(C(=O)OCC(=O)Nc2cccc(Cl)c2)n1	4	-4	-1	3	83*	-2	78*
O=C(CSc1nc(C(F)(F)F)cc(=O)[nH]1)Nc1cccc2ccccc12	6	3	1	-2	11	0	.
Cc1cccc(C(=O)OCC(=O)Nc2ccc3c(c2)OCCO3)c1	5	.	5	1	61*	4	58*
SMILES	pPAFAH inh	CTSL1 counter	PAFAH1B3 inh	PP5 inh	PAFAH2 inh	PAFAH1B2 inh	PAFAH2 confirm
COc1ccccc1CNC(=O)COC(=O)c1ccc(N2CCCC2=O)cc1	0	.	7	0	60*	8	46*
O=C(COC(=O)c1ccc(OC(F)F)cc1)NCCC1=CCCCC1	22	.	-2	3	41*	1	15
COc1cc([N+](=O)[O-])ccc1NC(=O)COC(=O)c1n[nH]c2ccccc12	-1	-2	3	-1	7	-1	.
COc1ccc(C(CNC(=O)CN2C(=O)NC3(CCCC3)C2=O)N(C)C)cc1 (configuration not stated)	2	-1	11	-2	5	-4	.
CC1CCCN(C(=O)COC(=O)c2ccc3[nH]c4c(c3c2)CCCC4)C1 (configuration not stated)	9	1	-2	1	41*	5	26
O=C(COC(=O)c1ccc(=O)[nH]c1)Nc1cccc(S(=O)(=O)N2CCOCC2)c1	0	-9	-3	0	66*	-3	48*
CC(NC(=O)COC(=O)/C=C/c1cccc(F)c1)c1ccccc1 (configuration not stated)	6	.	0	.	46*	9	34*
O=C1CCCC2=C1C(c1ccc(Br)cc1)c1c([nH]c(=S)[nH]c1=O)N2 (configuration not stated)	2	0	-4	0	-6	-1	.
O=C(COC(=O)c1c2c(nc3ccccc13)/C(=C/c1ccco1)CC2)NC1CCCC1	.	.	18	.	36*	4	7
CC(NC(=O)COC(=O)c1ccco1)c1ccccc1 (configuration not stated)	4	-6	-1	-1	32*	3	26
C[C@H](CO)N1C[C@H](C)[C@@H](CN(C)S(C)(=O)=O)Oc2ccc(NC(=O)NC3CCCCC3)cc2C1=O	12	.	8	.	3	11	.
O=C(Oc1ccc(-c2csnn2)cc1)C1CC1	20	-6	7	-2	75*	6	76*
O=[N+]([O-])c1ccc(CN2CCCCCC2)s1	5	-3	5	7	32*	5	11
CCCC[C@@H]1CNC(=O)C(=O)N1CCc1cccc2ccccc12	2	-4	.	2	.	.	.
Cc1cc(C)n(CC(=O)NC2CCCCC2C)c(=O)c1C#N (configuration not stated)	-1	-1	10	2	-1	2	.
Cc1ccc(S(=O)(=O)N(C)c2ccc(OC(=O)c3cccs3)cc2)cc1C	12	.	11	0	34*	1	25
Cc1ccc(C(=O)OCC(=O)Nc2cc(S(=O)(=O)N3CCOCC3)ccc2C)cc1	5	-6	3	0	68*	1	61*
CCN(CC)c1ccc(C(=O)OCC(=O)N(C)Cc2ccccc2)cc1	15	-3	4	-3	48*	1	36*
N#C/C(=C\c1c(Oc2ccccc2F)nc2ccccn2c1=O)C(=O)NC1CCS(=O)(=O)C1 (configuration not stated)	1	1	18	3	-1	6	.
Cc1nnc(-c2cccc(Br)c2)c2cn(-c3ccc(Br)cc3)nc12	3	2	2	3	-18	-1	.
